Experimental findings from paper PMC5700166 are described below.

Assay in all cases: protein-binding microarray (PBM); PBM: ~300 nM protein, 6 mM HEPES pH 7.8, 80 mM KCl, 0.5 mM EDTA, 0.5 mM EGTA, 6% glycerol, 35 ng/ul poly-dIdC, 1% milk, 1 h, room temperature; Ap Aiptasia and Nv Nematostella (sea anemones) / Co Capsaspora / Aq Amphimedon (sponge) / Dm Drosophila / Hu human; RHD is the Rel homology domain; high values mean tight binding
What all share (settings): dsDNA, one strand shown

Assay [1] has as its target T1, GST-Ap-NF-kB RHD (Exaiptasia pallida (Aiptasia), UniProt A0A913YAJ5 2-422).
T1 sequence: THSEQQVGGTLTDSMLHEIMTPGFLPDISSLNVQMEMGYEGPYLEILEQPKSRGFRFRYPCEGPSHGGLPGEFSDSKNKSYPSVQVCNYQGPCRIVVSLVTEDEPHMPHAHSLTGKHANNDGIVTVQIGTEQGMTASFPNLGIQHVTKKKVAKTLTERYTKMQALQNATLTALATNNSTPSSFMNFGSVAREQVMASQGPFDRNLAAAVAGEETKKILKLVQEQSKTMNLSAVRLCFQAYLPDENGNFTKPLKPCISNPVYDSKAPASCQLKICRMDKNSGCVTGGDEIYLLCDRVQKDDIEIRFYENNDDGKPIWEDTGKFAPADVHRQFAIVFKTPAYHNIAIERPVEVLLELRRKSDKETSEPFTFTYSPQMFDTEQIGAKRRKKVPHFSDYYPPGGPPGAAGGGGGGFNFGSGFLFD

In assay [2] the target is T2, GST-Nv-NF-kB (Cys allele) (Nematostella vectensis, UniProt E5G601 2-411).
T2 sequence: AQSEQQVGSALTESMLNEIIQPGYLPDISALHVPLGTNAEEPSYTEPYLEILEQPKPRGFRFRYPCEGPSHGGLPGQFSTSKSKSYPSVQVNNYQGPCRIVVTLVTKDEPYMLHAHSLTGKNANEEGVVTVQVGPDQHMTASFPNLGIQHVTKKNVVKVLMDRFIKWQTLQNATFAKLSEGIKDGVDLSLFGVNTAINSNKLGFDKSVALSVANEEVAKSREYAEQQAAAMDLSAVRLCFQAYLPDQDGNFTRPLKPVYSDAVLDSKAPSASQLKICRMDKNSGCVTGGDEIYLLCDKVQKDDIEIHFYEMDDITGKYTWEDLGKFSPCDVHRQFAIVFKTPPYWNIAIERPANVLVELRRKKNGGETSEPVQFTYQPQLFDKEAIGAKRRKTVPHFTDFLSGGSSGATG

The target in assay [3] is T3, GST-Nv-NF-kB (Ser allele) (Nematostella vectensis, UniProt A7UNT2 2-411).
T3 sequence: T2 sequence with Q21R, C66S, S207N, E215Q, V217A, E225K, A268E, D399E

Assay [4] deals with T4, GST-Co-NF-kB (Capsaspora owczarzaki, UniProt F1ARL5 200-546).
T4 sequence: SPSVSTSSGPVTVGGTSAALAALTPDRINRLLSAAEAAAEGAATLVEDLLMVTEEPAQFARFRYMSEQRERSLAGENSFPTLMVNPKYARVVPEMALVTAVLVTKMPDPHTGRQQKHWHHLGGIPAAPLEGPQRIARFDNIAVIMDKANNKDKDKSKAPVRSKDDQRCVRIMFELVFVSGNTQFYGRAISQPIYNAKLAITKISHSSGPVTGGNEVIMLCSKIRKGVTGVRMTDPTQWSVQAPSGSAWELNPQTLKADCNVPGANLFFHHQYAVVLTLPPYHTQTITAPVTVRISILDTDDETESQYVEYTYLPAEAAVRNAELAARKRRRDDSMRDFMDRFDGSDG

The target in assay [5] is T5, GST-Dm-Relish (Drosophila melanogaster, UniProt Q94527 99-473).
T5 sequence: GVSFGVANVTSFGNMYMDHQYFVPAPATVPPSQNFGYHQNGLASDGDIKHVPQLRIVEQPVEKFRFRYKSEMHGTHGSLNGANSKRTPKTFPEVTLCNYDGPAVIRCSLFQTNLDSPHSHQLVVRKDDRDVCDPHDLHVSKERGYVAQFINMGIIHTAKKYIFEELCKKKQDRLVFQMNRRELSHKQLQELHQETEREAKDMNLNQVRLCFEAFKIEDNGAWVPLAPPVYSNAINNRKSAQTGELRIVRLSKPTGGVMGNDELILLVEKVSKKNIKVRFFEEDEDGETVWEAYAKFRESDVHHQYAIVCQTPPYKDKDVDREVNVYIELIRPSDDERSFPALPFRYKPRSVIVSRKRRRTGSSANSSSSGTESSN

The target in assay [6] is T6, GST-Aq-NF-kB (Amphimedon queenslandica, UniProt A9Y5G7 2-389).
T6 sequence: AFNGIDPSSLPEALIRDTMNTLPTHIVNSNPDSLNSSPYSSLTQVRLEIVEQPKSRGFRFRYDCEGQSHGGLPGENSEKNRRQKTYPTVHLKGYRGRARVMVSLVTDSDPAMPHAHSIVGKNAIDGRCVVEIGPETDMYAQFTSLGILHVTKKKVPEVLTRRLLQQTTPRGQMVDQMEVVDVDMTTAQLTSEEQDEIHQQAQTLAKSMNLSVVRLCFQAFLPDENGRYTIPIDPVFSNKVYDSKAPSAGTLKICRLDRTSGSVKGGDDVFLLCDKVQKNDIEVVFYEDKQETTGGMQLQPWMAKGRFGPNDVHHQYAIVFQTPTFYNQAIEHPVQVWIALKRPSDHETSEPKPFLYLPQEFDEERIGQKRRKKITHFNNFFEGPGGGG

In assay [7] the target is GST-Hu-p50 (Homo sapiens, UniProt P19838 7-356).

Residue numbers refer to the chain shown, from its start.

Sequence of GST-Hu-p50 (P19838 7-356): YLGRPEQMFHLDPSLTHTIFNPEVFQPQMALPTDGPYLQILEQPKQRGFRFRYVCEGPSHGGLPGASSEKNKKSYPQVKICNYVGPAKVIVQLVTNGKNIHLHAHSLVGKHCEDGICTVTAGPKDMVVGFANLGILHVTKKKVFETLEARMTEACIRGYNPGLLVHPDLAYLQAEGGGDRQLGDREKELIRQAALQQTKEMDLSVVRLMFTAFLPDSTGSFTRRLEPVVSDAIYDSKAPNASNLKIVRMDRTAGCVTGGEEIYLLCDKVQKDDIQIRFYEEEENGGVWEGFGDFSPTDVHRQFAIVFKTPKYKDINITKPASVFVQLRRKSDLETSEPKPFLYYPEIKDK

With “CCGATTAACATCAATAAAACCCCTGATGTTAATCGGGTCTTGATTCGCTTGACGCTGCTG”, the binding signal in assay [1] is 5.73 z-score; in assay [2], 5.27 z-score; in assay [3], 5.34 z-score; in assay [4], 2.26 z-score; in assay [5], 7.35 z-score; in assay [6] it was 5.25 z-score. Besides, in assay [7], the binding signal was 6.19 z-score.
As to “CCGATTAACATCAAATAACCCCCTGATGTTAATCGGGTCTTGATTCGCTTGACGCTGCTG”, the binding signal came out at 7.15 z-score in assay [1]; 7.1 z-score in assay [2]; 7.94 z-score in assay [3]; 4.2 z-score in assay [4]; 8.44 z-score in assay [5]; 7.02 z-score in assay [6]. Besides, the binding signal in assay [7] amounted to 6.17 z-score.
On to “CCGATTAACATCAAGGGGGTACCTGATGTTAATCGGGTCTTGATTCGCTTGACGCTGCTG”, for which the binding signal came out at 5.62 z-score in assay [1]; 3.48 z-score in assay [2]; 4.15 z-score in assay [3]; 2.65 z-score in assay [4]; 3.15 z-score in assay [5]; 3.5 z-score in assay [6]. The binding signal in assay [7] is 3.89 z-score.
Take “CCGATTAACATCAGGGGAATGTATGATGTTAATCGGGTCTTGATTCGCTTGACGCTGCTG”: the binding signal in assay [1] came to 6.02 z-score; in assay [2], 7.74 z-score; in assay [3], 8.56 z-score; in assay [4], 6.26 z-score; in assay [5], 2.96 z-score; in assay [6], 5.58 z-score. In assay [7], this sequence showed a binding signal of 5.69 z-score.
“CCGATTAACATCACGGAATCCCCTGATGTTAATCGGGTCTTGATTCGCTTGACGCTGCTG”: the binding signal in assay [1] came out at 8.93 z-score; in assay [2], 8.59 z-score; in assay [3], 9.68 z-score; in assay [4] it was 3.45 z-score; in assay [5], 9.36 z-score; in assay [6], 6.48 z-score. This sequence had a binding signal in assay [7] of 6.67 z-score.
As to “CCGATTAACATCAGGGGGGTATATGATGTTAATCGGGTCTTGATTCGCTTGACGCTGCTG”, the binding signal in assay [1] was determined as 5.34 z-score; in assay [2], 2.99 z-score; in assay [3] it was 4.19 z-score; in assay [4], 5.73 z-score; in assay [5], 3.95 z-score; in assay [6], 4.1 z-score. In addition, the binding signal in assay [7] is 3.59 z-score.
Take “CCGATTAACATCAGGGATATCCCTGATGTTAATCGGGTCTTGATTCGCTTGACGCTGCTG”: the binding signal in assay [1] was 6.62 z-score; in assay [2], 6.52 z-score; in assay [3], 4.4 z-score; in assay [4], 3.18 z-score; in assay [5], 7.32 z-score; in assay [6], 7.89 z-score. In assay [7], this sequence registered a binding signal of 3.87 z-score.
In the case of “CCGATTAACATCAAGGTTTCCCCTGATGTTAATCGGGTCTTGATTCGCTTGACGCTGCTG”, the binding signal in assay [1] worked out at 7.4 z-score; in assay [2], 8.19 z-score; in assay [3], 10.3 z-score; in assay [4] it was 8.15 z-score; in assay [5] it was 7.08 z-score; in assay [6], 6.28 z-score. This sequence also gave a binding signal in assay [7] of 6.46 z-score.
“CCGATTAACATCAGGGGAGTACCTGATGTTAATCGGGTCTTGATTCGCTTGACGCTGCTG”: the binding signal in assay [1] was 7.52 z-score; in assay [2] it was 5.33 z-score; in assay [3], 6.46 z-score; in assay [4], 3.7 z-score; in assay [5], 7.86 z-score; in assay [6] it was 7.18 z-score. This sequence also returned a binding signal in assay [7] of 4.93 z-score.
Take “CCGATTAACATCAGGGGTTTTTATGATGTTAATCGGGTCTTGATTCGCTTGACGCTGCTG”: the binding signal in assay [1] is 8.01 z-score; in assay [2], 8.52 z-score; in assay [3] it was 7.26 z-score; in assay [4], 2.38 z-score; in assay [5], 8.58 z-score; in assay [6], 7.14 z-score. This sequence also displayed a binding signal in assay [7] of 7.21 z-score.
For “CCGATTAACATCAGGGAAATCTATGATGTTAATCGGGTCTTGATTCGCTTGACGCTGCTG”, the binding signal amounted to 3.65 z-score in assay [1]; 5.31 z-score in assay [2]; 6.44 z-score in assay [3]; 4.52 z-score in assay [4]; 1.64 z-score in assay [5]; 4.71 z-score in assay [6]. Also, the binding signal in assay [7] is 4.1 z-score.
As for “CCGATTAACATCACGATTTCCCCTGATGTTAATCGGGTCTTGATTCGCTTGACGCTGCTG”, the binding signal in assay [1] worked out at 7.82 z-score; in assay [2], 7.92 z-score; in assay [3] it was 10.8 z-score; in assay [4], 8.64 z-score; in assay [5], 5.06 z-score; in assay [6], 5.72 z-score. The sequence further had a binding signal in assay [7] of 6.24 z-score.
